Test results reported in PubChem BioAssay (EPA / NIEHS).
“And” between values parts separate entries of the source, which are not always exact repeats. Equal values may be shown once. Some structures have more than one record in an assay (separate samples or runs), and their calls can disagree. The source made the active and inactive calls. The calls were made as follows: active = hit-call score of the fitted dose curve at least 0.9, where 1 is the maximum; inactive = score below 0.9.

Experiments:
Details in all cases: primary human HUVEC with PBMC; actives raise or lower the signal
[1] = read-out: Interleukin-1 alpha (IL1a), IL1A (gene 3552); test: BSK_LPS_IL1a: BioMAP Diversity Plus: LPS Assay for Interleukin-1 alpha (IL1a) Biomarker Activity (AID 2283080)
How it was run: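 ELISA read-out of IL-1 alpha from a human primary vascular co-culture (endothelium plus PBMC) under LPS, sampled 24 hours post-dosing. Activity was fitted in both directions relative to DMSO controls.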

[2] = read-out: Monocyte Chemoattractant Protein-1 (MCP1), CCL2 (gene 6347); test: BSK_LPS_MCP1: BioMAP Diversity Plus: LPS Assay for Monocyte Chemoattractant Protein-1 (MCP1) Biomarker Activity (AID 2283081);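 as to AC50: secreted MCP-1 protein quantified by ELISA in culture supernatant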
How it was run: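 Human endothelial–PBMC co-cultures were dosed with chemical, then LPS-driven MCP-1 levels were quantified by ELISA at 24 h. Activity in either direction was fitted versus DMSO negative control.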

[3] = BSK_LPS_PGE2: BioMAP Diversity Plus: LPS Assay for Prostaglandin E2 (PGE2) Biomarker Activity (AID 2283082);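 as to AC50: secreted prostaglandin E2 measured by ELISA in LPS-stimulated co-culture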
How it was run: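 LPS-activated HUVEC/PBMC co-culture; cmpd dosed, 24 h; PGE2 by ELISA; bidirectional fit vs DMSO; SRB (0.1%, TCA-fixed, 560 nm) in parallel plates for overt cytotox.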

[4] = read-out: Macrophage colony-stimulating factor (MCSF), CSF1 (gene 1435); test: BSK_LPS_MCSF: BioMAP Diversity Plus: LPS Assay for Macrophage colony-stimulating factor (MCSF) Biomarker Activity (AID 2283083)
How it was run: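 ELISA readout of M-CSF after 24 h compound exposure in a human endothelial/PBMC co-culture. Activity, in either direction, is fitted relative to DMSO vehicle.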

[5] = read-out: Tissue Factor, F3 (gene 2152); test: BSK_LPS_TissueFactor: BioMAP Diversity Plus: LPS Assay for Tissue Factor Biomarker Activity (AID 2283084)
How it was run: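 ELISA signal for cell-surface Tissue Factor (CD142) was read 24 h after compound dosing of an LPS-stimulated human endothelial–PBMC primary co-culture. Gain or loss of signal was scored relative to DMSO.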

[6] = read-out: Tumor necrosis factor (Homo sapiens) (UniProt P01375); test: BSK_LPS_TNFa: BioMAP Diversity Plus: LPS Assay for Tumour Necrosis Factor alpha (TNFa) Biomarker Activity (AID 2283085);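 as to AC50: TNFa protein level quantified by ELISA in the co-culture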
How it was run: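 Read-out is ELISA of TNFa in primary human endothelial cell–PBMC co-cultures at 24 h after compound. Activity in either direction was fitted against DMSO.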

CD38, CD38 (gene 952) = test: BSK_SAg_CD38: BioMAP Diversity Plus: SAg Assay for CD38 Biomarker Activity (AID 2283087)
How it was run: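 Human HUVEC plus PBMC co-culture stimulated with superantigen; CD38 measured by ELISA 24 h after chemical dosing. Fluorescence read-out, bidirectional fit against DMSO; cytotoxicity tracked in parallel by SRB and Alamar Blue.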

CD40, CD40 (gene 958) = test: BSK_SAg_CD40: BioMAP Diversity Plus: SAg Assay for CD40 Biomarker Activity (AID 2283088)
How it was run: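 Compounds were dosed onto a human primary endothelial–PBMC co-culture, and after 24 h CD40 was quantified by ELISA using a fluorescence signal. Activity in either direction was fitted relative to DMSO.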

CD69, CD69 (gene 969) = test: BSK_SAg_CD69: BioMAP Diversity Plus: SAg Assay for CD69 Biomarker Activity (AID 2283089);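 as to AC50: cell surface CD69 protein quantified by ELISA with fluorescence detection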
How it was run: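 Endothelial/PBMC co-culture; chemical added; 24 h incubation; CD69 ELISA with fluorescence detection; bidirectional fit vs DMSO.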

[7] = read-out: Vascular cell adhesion molecule 1 (VCAM1), VCAM1 (gene 7412); test: BSK_LPS_VCAM1: BioMAP Diversity Plus: LPS Assay for Vascular cell adhesion molecule 1 (VCAM1) Biomarker Activity (AID 2283086)
How it was run: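 HUVEC + PBMC co-culture, LPS system; compound 24 h; VCAM-1 by ELISA; bidirectional fit vs DMSO control; parallel SRB (0.1%, TCA-fixed, 560 nm) for cytotoxicity.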

Measured: AC50

Tumor necrosis factor (Homo sapiens), sequence (P01375 whole entry, looked up): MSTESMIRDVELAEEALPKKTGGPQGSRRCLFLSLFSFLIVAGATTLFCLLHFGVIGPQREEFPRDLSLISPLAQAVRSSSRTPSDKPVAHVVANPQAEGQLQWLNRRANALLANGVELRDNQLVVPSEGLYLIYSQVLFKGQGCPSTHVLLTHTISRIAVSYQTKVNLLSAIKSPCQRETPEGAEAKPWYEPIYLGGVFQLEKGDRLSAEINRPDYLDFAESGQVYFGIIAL

CO/C=C(/C(=O)OC)c1ccccc1COc1cccc(C(F)(F)F)n1
active: [2] 4.01 µM | [4] 12 µM | [6] 0.783 µM | CD38, CD38 (gene 952) 6.48 µM | CD40, CD40 (gene 958) 7.75 µM | CD69, CD69 (gene 969) 5.07 µM
inactive: [1] | [3] | [5]

C[C@]12CCC(=O)C=C1CC[C@@H]1[C@@H]2CC[C@]2(C)C(=O)CC[C@@H]12
inactive: [1] | [2] | [3] | [4] | [5] | [6] | [7] | CD38, CD38 (gene 952) | CD40, CD40 (gene 958) | CD69, CD69 (gene 969)

O=S(=O)(O)C(F)(F)C(F)(F)C(F)(F)C(F)(F)C(F)(F)C(F)(F)F
inactive: [1] | [2] | [3] | [4] | [5] | [6] | [7] | CD38, CD38 (gene 952) | CD40, CD40 (gene 958) | CD69, CD69 (gene 969)

Oc1c(Cl)c(Cl)c(Cl)c(Cl)c1Cl
active: [2] 2.92 µM and 30.4 µM | [3] 4.98 µM | [4] 10.2 µM and 25.5 µM | [5] 32.4 µM | [6] 20 µM | CD38, CD38 (gene 952) 27.7 µM | CD40, CD40 (gene 958) 10.2 µM and 24.1 µM | CD69, CD69 (gene 969) 10.2 µM and 19.8 µM
inactive: [3] | [5] | [6]

CC1=C2C[C@H]3[C@@H](CC=C4C[C@@H](O)CC[C@@]43C)[C@@H]2CC[C@]12O[C@@H]1C[C@H](C)CN[C@H]1[C@H]2C
inactive: [1] | [2] | [3] | [4] | [5] | [6] | [7] | CD38, CD38 (gene 952) | CD40, CD40 (gene 958) | CD69, CD69 (gene 969)

O=C(O)C(F)(F)C(F)(F)C(F)(F)C(F)(F)C(F)(F)C(F)(F)C(F)(F)C(F)(F)F
active: [2] 47.9 µM and 58.4 µM | [3] 20 µM and 19.9 µM and 14.8 µM | CD38, CD38 (gene 952) 49.6 µM and 47 µM | CD40, CD40 (gene 958) 30 µM | CD69, CD69 (gene 969) 42.7 µM and 43.5 µM
inactive: [2] | [4] | [5] | [6] | CD38, CD38 (gene 952) | CD40, CD40 (gene 958) | CD69, CD69 (gene 969)

CC(C)(O)C(=O)Nc1ccc([N+](=O)[O-])c(C(F)(F)F)c1
active: [3] 0.024 µM | [4] 23.1 µM
inactive: [1] | [2] | [5] | [6] | CD38, CD38 (gene 952) | CD40, CD40 (gene 958) | CD69, CD69 (gene 969)
